# Several values for one entry are separate records, joined by “and”; a condition that tells them apart may be missing. Identical values can stand only once. Counter-ions that a name gives are not always drawn. Hit rate of the full screen: of about 5,800 compounds, about 620 (11%) showed activity. This excerpt belongs to a sample that is enriched for actives. A number with no mark means an inactive call.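 Rule for the calls: active = score above a cut-off or among the top three wells of a plate; in these data no inactive exceeds 0.85.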
# Test system: primary human hepatic stellate cells (donor 1)
# Test: scaled lipid accumulation score (0 = DMSO-like, 1 = nortriptyline-like); higher = stronger HSC inactivation (lipid re-accumulation), active = hit call of the paper
# Settings: 48 h
# [1] = library stock concentration: 3.33 mM
# [2] = library stock concentration: 10 mM
# [3] = library stock concentration: 1 mM
smiles,measurement,setting,value
COc1ccc(-n2c(C)c([N+](=O)[O-])c3ccc(O)cc32)cc1,scaled lipid accumulation score,[1],0.252
same,scaled lipid accumulation score,[2],0.703
O/N=C/c1ccc(-c2ccc(O)c(F)c2)c(Cl)c1O,scaled lipid accumulation score,[2],0.02
COc1ccc([C@H]2CNC(=O)C2)cc1OC1CCCC1 [(S)-(+)-Rolipram],scaled lipid accumulation score,[2],≤ -0.006
C[C@H](N)C(=O)CCCCCC(=O)O [KAPA (hydrochloride)],scaled lipid accumulation score,[3],0.007
O=C1[C@H](Cc2ccc(O)cc2)N2C(=O)CCN(C(=O)NCc3ccccc3)[C@H]2CN1Cc1cccc2ccccc12,scaled lipid accumulation score,[1],≤ 0
same,scaled lipid accumulation score,[2],0.29
CC(=Cc1ccc(C(=O)O)cc1)c1ccc2c(c1)C(C)(C)CCC2(C)C,scaled lipid accumulation score,[3],≤ -0.021
same,scaled lipid accumulation score,[2],≤ 0
CC(=Cc1ccc(C(=O)O)cc1)c1ccc2c(c1)C(C)(C)CCC2(C)C [TTNPB (Arotinoid Acid)],scaled lipid accumulation score,[1],≤ 0
same,scaled lipid accumulation score,[2],≤ -0.001
CCCCCCCCCC(=O)N[C@@H](Cc1c[nH]c2ccccc12)C(=O)N[C@@H](CC(N)=O)C(=O)N[C@@H](CC(=O)O)C(=O)N[C@@H]1C(=O)NCC(=O)N[C@@H](CCCN)C(=O)N[C@@H](CC(=O)O)C(=O)N[C@H](C)C(=O)N[C@@H](CC(=O)O)C(=O)NCC(=O)N[C@H](CO)C(=O)N[C@@H]([C@H](C)CC(=O)O)C(=O)N[C@@H](CC(=O)c2ccccc2N)C(=O)O[C@@H]1C [DAPTOMYCIN (5 millimolar/DMSO)],scaled lipid accumulation score,[2],≤ 0
CC(C)c1nn(-c2c(Cl)cccc2Cl)c2nc(Cc3ccc(OCCO)cc3)[nH]c(=O)c12,scaled lipid accumulation score,library stock concentration: 80 uM,0.074
same,scaled lipid accumulation score,library stock concentration: 400 uM,0.071
same,scaled lipid accumulation score,library stock concentration: 2 mM,0.275
same,scaled lipid accumulation score,[2],0.136
O=[N+]([O-])c1ccccc1S(=O)(=O)NCC1CCC(CNCC2CCc3ccccc3C2)CC1 (centres undefined) [NTNCB hydrochloride],scaled lipid accumulation score,[2],0.622
NC(=O)N/N=C/c1ccc(Oc2ccc(F)cc2)cc1,scaled lipid accumulation score,[2],0.015
C#C[C@]1(O)CC[C@H]2[C@@H]3CCc4cc(O)ccc4[C@H]3CC[C@@]21C [Ethinyl estradiol],scaled lipid accumulation score,library stock concentration: 6.7 mM,0.516
same,scaled lipid accumulation score,[2],≤ 0
C#C[C@]1(O)CC[C@H]2[C@@H]3CCc4cc(O)ccc4[C@H]3CC[C@@]21C [Ethinyl Estradiol],scaled lipid accumulation score,[1],≤ 0
same,scaled lipid accumulation score,[2],0.277
C#C[C@]1(O)CC[C@H]2[C@@H]3CCC4=Cc5oncc5CC4(C)[C@H]3CCC21C (some centres undefined) [Danazol],scaled lipid accumulation score,[2],0.915 (active)
C#C[C@]1(O)CC[C@H]2[C@@H]3CCC4=Cc5oncc5C[C@]4(C)[C@H]3CC[C@@]21C,scaled lipid accumulation score,[2],0.336
C#C[C@]1(O)CC[C@H]2[C@@H]3CCC4=Cc5oncc5C[C@]4(C)[C@H]3CC[C@@]21C [Danazol],scaled lipid accumulation score,,0.447
same,scaled lipid accumulation score,library stock concentration: 5.9 mM,0.204 and 0.103
same,scaled lipid accumulation score,[2],≤ 0
C#C[C@]1(O)CC[C@H]2[C@@H]3CCc4cc(O)ccc4[C@H]3CC[C@@]21C,scaled lipid accumulation score,[2],0.186
CC(C)NCCN(C(C)C)S(=O)(=O)c1ccc(Cl)cc1Cl,scaled lipid accumulation score,[2],0.722
CCCCc1oc2ccc(NS(C)(=O)=O)cc2c1C(=O)c1ccc(OCCCN(CCCC)CCCC)cc1 [Dronedarone HCl],scaled lipid accumulation score,[1],0.642
same,scaled lipid accumulation score,[2],0.263
CCCCc1oc2ccccc2c1C(=O)c1cc(I)c(OCCN(CC)CC)c(I)c1 [Amiodarone],scaled lipid accumulation score,library stock concentration: 3.1 mM,0.438
CCCCc1oc2ccccc2c1C(=O)c1cc(I)c(OCCN(CC)CC)c(I)c1 [Amiodarone HCl],scaled lipid accumulation score,[1],0.394
CCCCc1cc2ccccc2c(OCCN(C)C)n1 [Dimethisoquin hydrochloride],scaled lipid accumulation score,,0.71
CCCCc1oc2ccccc2c1C(=O)c1cc(I)c(OCCN(CC)CC)c(I)c1.Cl [Amiodarone hydrochloride],scaled lipid accumulation score,[2],1.04 (active)
CCCCc1oc2ccccc2c1C(=O)c1cc(I)c(OCCN(CC)CC)c(I)c1.Cl [Amiodarone HCl],scaled lipid accumulation score,[2],1.27 (active)
CCCCc1oc2ccccc2c1C(=O)c1cc(I)c(OCCN(CC)CC)c(I)c1,scaled lipid accumulation score,library stock concentration: 7.3 mM,0.281
same,scaled lipid accumulation score,library stock concentration: 9.5 mM,1.34 (active)
CCc1oc2ccccc2c1C(=O)c1cc(Br)c(O)c(Br)c1,scaled lipid accumulation score,[2],≤ 0
CCCCc1oc2ccccc2c1C(=O)c1cc(I)c(OCCN(CC)CC)c(I)c1 [Amiodarone hydrochloride],scaled lipid accumulation score,,0.445
same,scaled lipid accumulation score,library stock concentration: 2.9 mM,0.417
CCc1oc2ccccc2c1C(=O)c1cc(Br)c(O)c(Br)c1 [Benzbromarone],scaled lipid accumulation score,,0.013
same,scaled lipid accumulation score,[1],≤ 0
same,scaled lipid accumulation score,library stock concentration: 4.7 mM,≤ 0
same,scaled lipid accumulation score,[2],≤ -0.001
NC(=O)c1cc[n+](CC2=C(C(=O)O)N3C(=O)[C@@H](NC(=O)C(c4ccccc4)S(=O)(=O)[O-])[C@H]3SC2)cc1 (some centres undefined) [Cefsulodin sodium salt hydrate],scaled lipid accumulation score,[2],0.04
NC(=O)c1ccc2nc(-c3ccc(Oc4ccc(Cl)cc4)cc3)[nH]c2c1 [Chk2 Inhibitor II],scaled lipid accumulation score,[1],≤ 0
CCCCCCCCCCCCC/C=C/[C@@H](O)[C@H](CO)NCCCCCCCC [C-8 Ceramine],scaled lipid accumulation score,[3],0.054
CCCCCCCCCCCCC/C=C/[C@@H](O)[C@H](CO)NCCCCCCCC [C8 Ceramine],scaled lipid accumulation score,[3],0.067

# Source: the supplement of paper PMC9135407
